# Laboratory results published in a collection of fitness landscapes (doi:10.1126/science.1257360).
# In all, about 140,000 sequences were measured (“enrichment ratio after two sorts for PhoP signalling”: median about 0, highest 2% from about 11 on). What follows is part of a selection rich in the highest values, with near analogues and random picks from the rest.
# B1: PhoQ; a variant is named by its letters at X, in order, P23837 (parent)
# chain: MKKLLRLFFPLSLRVRFLLATAAVVLVLSLAYGMVALIGYSVSFDKTTFRLLRGESNLFYTLAKWENNKLHVELPENIDKQSPTMTLIYDENGQLLWAQRDVPWLMKMIQPDWLKSNGFHEIEADVNDTSLLLSGDHSIQQQLQEVREDDDDAEMTHSVAVNVYPATSRMPKLTIVVVDTIPVELKSSYMVWSWFIYVLSANLLLVIPLLWVAAWWSLRPIEALAKEVRELEEHNRELLNPATTRELTSLVRNLNRLLKSERERYDKYRTTLTDLTHSLKTPLXXLQXXLRSLRSEKMSVSDAEPVMLEQISRISQQIGYYLHRASMRGGTLLSRELHPVAPLLDNLTSALNKVYQRKGVNISLDISPEISFVGEQNDFVEVMGNVLDNACKYCLEFVEISARQTDEHLYIVVEDDGPGIPLSKREVIFDRGQRVDTLRPGQGVGLAVAREITEQYEGKIVAGESMLGGARMEVIFGRQHSAPKDE
# Variants of: B1
# Test: enrichment ratio after two sorts for PhoP signalling (ratio (wild type AVST 3.29)); higher = more functional
# Conditions: with PhoP (E. coli)
row,Variant,enrichment ratio
1,HQSY,≤ 0.25
2,RKAR,≤ 0.25
3,MEHS,≤ 0.25
4,EHIP,≤ 0.25
5,RNCT,≤ 0.25
6,TQWA,17.1
7,WQCT,≤ 0.25
8,NVSA,≤ 0.25
9,TQSK,≤ 0.25
10,TQYI,≤ 0.25
11,TQYE,35.7
12,HDSA,≤ 0.25
13,TQSA,19.8
14,NQYE,≤ 0.25
15,TQCT,12.5
16,TQWI,1.91
17,GFAI,≤ 0.25
18,GLPN,≤ 0.25
19,GAFM,≤ 0.25
20,EVEQ,≤ 0.25
21,FEQI,≤ 0.25
22,YIWG,≤ 0.25
23,TQTG,5.83
24,TQSI,11.7
25,TQRK,≤ 0.25
26,WSSI,≤ 0.25

row,Variant,enrichment ratio
1,TEFF,6.49
2,MCRI,≤ 0.25
3,TELE,11.2
4,TEYE,≤ 0.25
5,MEVE,≤ 0.25
6,HPLE,≤ 0.25
7,MELE,≤ 0.25
8,TEVE,11.6
9,RSQR,≤ 0.25
10,YMEV,≤ 0.25
11,GDNY,≤ 0.25
12,GDVA,≤ 0.25
13,GDVM,28.9
14,GDIV,8.68
15,GDYM,≤ 0.25
16,FDVI,≤ 0.25
17,GDTV,13.7
18,GDDV,≤ 0.25
19,GDTM,4.42
20,TDVI,11.8
21,GDVI,20
22,LTVI,≤ 0.25
23,INWI,≤ 0.25
24,VNRI,≤ 0.25
25,NHGQ,≤ 0.25
26,MSWY,5.91

row,Variant,enrichment ratio
1,SPRG,≤ 0.25
2,PPYC,≤ 0.25
3,HEPW,≤ 0.25
4,EAAS,≤ 0.25
5,SSAE,10.5
6,SSII,16.3
7,KSII,≤ 0.25
8,KSIV,≤ 0.25
9,SSYV,1.11
10,SSAV,12.9
11,SSIV,14.2
12,SSMV,18.9
13,SSPV,1.03
14,SPAV,≤ 0.25
15,SSWV,0.518
16,SSID,≤ 0.25
17,EHMI,≤ 0.25
18,WWKN,≤ 0.25
19,YRIR,≤ 0.25
20,HENW,≤ 0.25
21,GDFP,≤ 0.25
22,WFHL,≤ 0.25
23,EAAQ,≤ 0.25
24,SSIE,≤ 0.25
25,KSIS,≤ 0.25
26,SCIM,3.17

row,Variant,enrichment ratio
1,NSIS,≤ 0.25
2,SSMR,≤ 0.25
3,SSIS,11.9
4,SSMD,3.52
5,SSIM,18.4
6,SSMI,19
7,ADIS,≤ 0.25
8,AQIV,9.59
9,AQIS,13
10,ASCT,11.1
11,DRDN,≤ 0.25
12,ADGC,≤ 0.25
13,QENS,≤ 0.25
14,MSVE,≤ 0.25
15,VCLI,5.48
16,TNQT,7.38
17,KSIL,≤ 0.25
18,SQIS,13.9
19,SSMS,11.7
20,SSMW,≤ 0.25
21,SSIL,12.3
22,SSMF,12.7
23,DPIS,≤ 0.25
24,SSMG,10.3
25,SSEL,0.485
26,KSMF,≤ 0.25

row,Variant,enrichment ratio
1,SQIV,5.01
2,SSHF,≤ 0.25
3,IRSG,≤ 0.25
4,FANW,≤ 0.25
5,HNPM,≤ 0.25
6,CVPS,≤ 0.25
7,FSNW,≤ 0.25
8,APGD,≤ 0.25
9,SFDK,≤ 0.25
10,MPYC,≤ 0.25
11,EQDL,≤ 0.25
12,FDIM,≤ 0.25
13,FSIM,11.9
14,SSIG,11.5
15,SCII,5.01
16,KSIM,≤ 0.25
17,SDII,11.7
18,STME,8.24
19,SSME,16.6
20,KSME,≤ 0.25
21,KSIG,≤ 0.25
22,TSIG,≤ 0.25
23,SYII,≤ 0.25
24,KAWR,≤ 0.25
25,KQKI,≤ 0.25
26,TDSI,8.92

row,Variant,enrichment ratio
1,PNEG,≤ 0.25
2,MIVG,≤ 0.25
3,NTPE,≤ 0.25
4,KFFD,≤ 0.25
5,PYGG,≤ 0.25
6,PMVC,≤ 0.25
7,ATHP,≤ 0.25
8,KYVQ,≤ 0.25
9,SEVQ,11.9
10,SLVQ,0.637
11,ATVA,1.05
12,MEVQ,≤ 0.25
13,SQVQ,15.1
14,ATVQ,13.9
15,STVQ,12
16,SCVQ,3.12
17,YTVQ,0.393
18,NEVQ,≤ 0.25
19,NQCF,≤ 0.25
20,KRSQ,≤ 0.25
21,WTEW,≤ 0.25
22,QAYY,10.3
23,WESK,≤ 0.25
